# Data: ChEMBL document CHEMBL3988442, “University of Dundee, Small-Polar-MMV Screening Library” (2021)
# For some assays here: Measured potencies and affinities stand elsewhere.
# Assays:
# Set-up in all cases: scale not given: direction of the effect not stated beside the values
# [1] = target: Protein translocase subunit SecA (Escherichia coli (strain K12)) (UniProt P10408); assay: Assay to Identify E. coli SecA ATPase Inhibitors; type: functional; conditions: 30 µM
# [2] = target: T1, Ubiquitin-activating enzyme e1, putative (Leishmania donovani (strain BPK282A1)) (UniProt E9BSI1); assay: Leishmania donovani Ubiquitin Activating Enzyme (LdE1); type: functional; conditions: 30 µM
# T1 sequence (whole entry): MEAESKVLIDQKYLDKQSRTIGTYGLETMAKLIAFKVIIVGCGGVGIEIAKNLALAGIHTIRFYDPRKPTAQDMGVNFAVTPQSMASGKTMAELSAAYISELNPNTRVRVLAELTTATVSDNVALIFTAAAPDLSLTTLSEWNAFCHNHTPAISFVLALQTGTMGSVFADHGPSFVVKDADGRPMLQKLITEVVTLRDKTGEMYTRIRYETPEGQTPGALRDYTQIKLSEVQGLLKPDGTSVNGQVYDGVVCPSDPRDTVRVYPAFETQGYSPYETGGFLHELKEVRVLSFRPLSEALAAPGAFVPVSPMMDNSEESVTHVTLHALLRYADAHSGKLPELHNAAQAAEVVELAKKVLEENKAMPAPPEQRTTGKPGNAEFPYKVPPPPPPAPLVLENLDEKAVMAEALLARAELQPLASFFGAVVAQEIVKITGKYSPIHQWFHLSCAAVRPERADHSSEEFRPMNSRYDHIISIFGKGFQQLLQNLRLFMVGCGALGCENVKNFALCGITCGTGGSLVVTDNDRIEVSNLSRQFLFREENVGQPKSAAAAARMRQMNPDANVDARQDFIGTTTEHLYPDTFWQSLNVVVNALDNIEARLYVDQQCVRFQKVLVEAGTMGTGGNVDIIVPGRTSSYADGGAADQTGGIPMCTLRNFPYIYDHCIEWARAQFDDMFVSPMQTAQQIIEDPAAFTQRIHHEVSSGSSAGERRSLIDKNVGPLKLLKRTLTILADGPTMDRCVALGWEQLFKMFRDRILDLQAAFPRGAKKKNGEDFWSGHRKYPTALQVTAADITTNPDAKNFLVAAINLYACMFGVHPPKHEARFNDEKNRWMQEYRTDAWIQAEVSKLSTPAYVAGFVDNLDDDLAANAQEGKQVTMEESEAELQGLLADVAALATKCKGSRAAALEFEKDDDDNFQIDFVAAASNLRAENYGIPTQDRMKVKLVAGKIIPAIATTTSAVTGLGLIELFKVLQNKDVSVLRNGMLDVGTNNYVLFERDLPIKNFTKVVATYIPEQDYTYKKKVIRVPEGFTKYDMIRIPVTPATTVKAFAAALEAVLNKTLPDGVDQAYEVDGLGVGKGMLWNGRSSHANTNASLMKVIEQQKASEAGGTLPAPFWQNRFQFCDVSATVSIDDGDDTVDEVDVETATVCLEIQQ
# [3] = target: AMP-activated protein kinase, AMPK (Homo sapiens) (UniProt P54646+O43741+P54619+Q9UGJ0+Q9Y478+Q13131+Q9UGI9); assay: AMP-dependent Kinase enzyme assay. An in vitro enzyme assay that detects ADP turnover that is directly proportional to AMPK activity. This uses naive AMPK that is activated during the assay with MK-8722; type: functional; conditions: 30 µM
# [4] = target: Sialic acid-binding Ig-like lectin 9 (Homo sapiens) (UniProt Q9Y336); assay: Hs-Siglec9 ALPHAscreen SOP 20170721; conditions: 10 µM
# Trypanosoma cruzi = assay: Trypanosoma cruzi phosphomannomutase and mannose-1-phosphate guanylyltransferase assay; type: functional; conditions: 10 µM
# [5] = target: T2, Arginase-2, mitochondrial (Homo sapiens) (UniProt P78540); assay: in vitro enzyme assay to detect the production of urea directly proportional to the activity of Arginase II; type: functional; conditions: 33.3 µM; also: in the data most compounds retested in dose-response had high values
# T2 sequence (whole entry): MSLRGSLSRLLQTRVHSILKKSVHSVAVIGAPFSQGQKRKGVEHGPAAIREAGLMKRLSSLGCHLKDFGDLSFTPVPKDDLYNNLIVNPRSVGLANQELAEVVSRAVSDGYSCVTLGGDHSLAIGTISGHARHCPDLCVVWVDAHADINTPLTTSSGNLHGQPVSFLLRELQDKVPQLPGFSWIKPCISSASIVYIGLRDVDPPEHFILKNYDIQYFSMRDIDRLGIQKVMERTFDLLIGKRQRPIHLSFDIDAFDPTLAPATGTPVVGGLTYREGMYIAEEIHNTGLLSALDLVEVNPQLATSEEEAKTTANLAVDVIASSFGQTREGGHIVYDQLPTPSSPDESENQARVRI
# [6] = target: T3, Proteasome subunit beta (Trypanosoma cruzi) (UniProt O96673); assay: Trypanosoma cruzi proteasome chymotrypsin-like activity (TcProtChymo) assay.; also: in the data most compounds retested in dose-response had high values; type: functional; conditions: 9.37 µM
# T3 sequence (whole entry): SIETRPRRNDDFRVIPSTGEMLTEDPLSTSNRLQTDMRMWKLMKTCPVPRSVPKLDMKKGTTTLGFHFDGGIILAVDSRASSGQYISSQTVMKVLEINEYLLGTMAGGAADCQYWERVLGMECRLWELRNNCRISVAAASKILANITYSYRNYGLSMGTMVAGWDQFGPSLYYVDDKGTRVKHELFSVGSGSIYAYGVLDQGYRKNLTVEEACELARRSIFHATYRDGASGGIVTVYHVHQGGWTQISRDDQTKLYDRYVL
# Homo sapiens = species: Homo sapiens; assay: To identify inhibition of the IFN signalling (Jak-Stat) pathway via expression of an eGFP reporter gene under the control of an IFN-stimulated response element (ISRE) containing MxA promoter.; type: functional; conditions: 30 µM
# [7] = target: T4, Tyrosyl-tRNA synthetase, putative (Trypanosoma cruzi (strain CL Brener)) (UniProt Q4DSP6); assay: Trypanosoma cruzi tyrosyl tRNA synthetase (TcYRS) _High Tyrosine SOP; type: functional; conditions: 30 µM; also: in the data most compounds retested in dose-response had high values
# T4 sequence (whole entry): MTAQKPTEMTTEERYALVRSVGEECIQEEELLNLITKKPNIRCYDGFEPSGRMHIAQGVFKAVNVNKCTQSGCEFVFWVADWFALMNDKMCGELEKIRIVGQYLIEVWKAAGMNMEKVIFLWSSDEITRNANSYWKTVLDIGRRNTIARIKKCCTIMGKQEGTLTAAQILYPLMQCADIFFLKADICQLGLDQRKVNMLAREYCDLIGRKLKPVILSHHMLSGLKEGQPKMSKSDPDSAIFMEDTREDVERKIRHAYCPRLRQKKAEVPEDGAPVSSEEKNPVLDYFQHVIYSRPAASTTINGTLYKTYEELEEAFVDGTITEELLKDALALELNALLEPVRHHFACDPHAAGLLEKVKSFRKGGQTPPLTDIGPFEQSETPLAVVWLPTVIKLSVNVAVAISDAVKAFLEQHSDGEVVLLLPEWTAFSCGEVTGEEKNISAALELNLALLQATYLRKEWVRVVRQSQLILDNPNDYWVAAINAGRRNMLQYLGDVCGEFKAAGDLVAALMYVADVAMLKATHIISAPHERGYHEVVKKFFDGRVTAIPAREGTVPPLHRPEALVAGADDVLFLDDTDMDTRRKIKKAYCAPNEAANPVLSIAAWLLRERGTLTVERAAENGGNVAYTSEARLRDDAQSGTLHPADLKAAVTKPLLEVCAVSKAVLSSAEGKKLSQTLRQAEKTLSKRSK
# [8] = target: T4, Tyrosyl-tRNA synthetase, putative (Trypanosoma cruzi (strain CL Brener)); assay: Trypanosoma cruzi tyrosyl tRNA synthetase (TcYRS) SOP; type: functional; conditions: 30 µM
# [9] = target: Chromo domain-containing protein 1 (Saccharomyces cerevisiae (strain ATCC 204508 / S288c) (Baker's yeast)) (UniProt P32657); assay: ScCHD-1 Enzyme Inhibition Assay; type: functional; conditions: 30 µM; also: in the data most compounds retested in dose-response had high values
# Chain of Chromo domain-containing protein 1 (Saccharomyces cerevisiae (strain ATCC 204508 / S288c) (Baker's yeast)) (P32657 whole entry, the tested form may be a part): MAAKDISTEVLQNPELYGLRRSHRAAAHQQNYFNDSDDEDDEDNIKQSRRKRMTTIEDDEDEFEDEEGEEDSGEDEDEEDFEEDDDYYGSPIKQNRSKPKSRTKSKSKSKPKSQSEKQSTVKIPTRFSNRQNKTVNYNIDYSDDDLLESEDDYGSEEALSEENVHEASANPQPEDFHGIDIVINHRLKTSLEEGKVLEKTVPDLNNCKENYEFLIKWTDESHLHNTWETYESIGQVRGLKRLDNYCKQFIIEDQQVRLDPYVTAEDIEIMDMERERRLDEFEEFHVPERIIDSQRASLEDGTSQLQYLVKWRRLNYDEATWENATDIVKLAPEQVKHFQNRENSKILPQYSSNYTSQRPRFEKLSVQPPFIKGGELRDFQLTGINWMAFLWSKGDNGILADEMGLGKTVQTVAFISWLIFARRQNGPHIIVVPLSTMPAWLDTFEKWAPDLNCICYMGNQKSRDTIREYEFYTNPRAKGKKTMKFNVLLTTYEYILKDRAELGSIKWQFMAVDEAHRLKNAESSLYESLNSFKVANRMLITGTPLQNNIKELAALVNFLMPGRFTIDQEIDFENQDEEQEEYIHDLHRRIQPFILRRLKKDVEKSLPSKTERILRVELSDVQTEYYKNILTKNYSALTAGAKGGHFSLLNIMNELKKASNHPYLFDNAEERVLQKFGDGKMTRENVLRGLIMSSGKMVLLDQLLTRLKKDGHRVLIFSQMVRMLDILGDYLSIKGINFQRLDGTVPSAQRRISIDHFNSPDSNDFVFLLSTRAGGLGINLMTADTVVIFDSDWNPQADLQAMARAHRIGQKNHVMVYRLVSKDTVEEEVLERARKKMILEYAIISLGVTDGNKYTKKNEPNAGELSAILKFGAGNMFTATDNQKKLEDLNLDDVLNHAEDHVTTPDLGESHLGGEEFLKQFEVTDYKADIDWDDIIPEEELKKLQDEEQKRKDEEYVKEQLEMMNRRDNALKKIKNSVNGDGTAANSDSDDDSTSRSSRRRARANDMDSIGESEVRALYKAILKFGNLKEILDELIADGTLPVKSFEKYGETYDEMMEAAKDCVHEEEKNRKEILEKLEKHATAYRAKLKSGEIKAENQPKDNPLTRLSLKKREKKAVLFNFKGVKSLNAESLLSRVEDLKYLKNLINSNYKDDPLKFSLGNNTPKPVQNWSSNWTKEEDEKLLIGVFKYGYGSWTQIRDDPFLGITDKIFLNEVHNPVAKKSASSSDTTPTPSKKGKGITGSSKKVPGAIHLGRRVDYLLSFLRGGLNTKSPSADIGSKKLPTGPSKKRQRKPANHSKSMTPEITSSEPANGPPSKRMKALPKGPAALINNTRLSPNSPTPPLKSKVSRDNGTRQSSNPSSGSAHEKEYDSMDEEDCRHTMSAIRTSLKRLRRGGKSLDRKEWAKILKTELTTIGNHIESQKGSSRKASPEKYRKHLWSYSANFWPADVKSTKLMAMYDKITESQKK
# Chain of Sialic acid-binding Ig-like lectin 9 (Homo sapiens) (Q9Y336 whole entry): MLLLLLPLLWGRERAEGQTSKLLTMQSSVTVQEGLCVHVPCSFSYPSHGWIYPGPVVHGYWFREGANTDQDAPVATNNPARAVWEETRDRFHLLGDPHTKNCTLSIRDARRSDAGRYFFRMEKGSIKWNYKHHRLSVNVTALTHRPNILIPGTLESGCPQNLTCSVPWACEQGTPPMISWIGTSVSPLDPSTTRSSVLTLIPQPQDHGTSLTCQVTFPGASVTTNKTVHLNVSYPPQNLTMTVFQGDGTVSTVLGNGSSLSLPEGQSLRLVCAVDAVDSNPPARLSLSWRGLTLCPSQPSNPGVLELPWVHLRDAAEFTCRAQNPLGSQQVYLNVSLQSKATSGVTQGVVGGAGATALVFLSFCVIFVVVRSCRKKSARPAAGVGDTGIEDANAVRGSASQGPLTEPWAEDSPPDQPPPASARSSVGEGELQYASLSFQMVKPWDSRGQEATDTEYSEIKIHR
# Chain of Protein translocase subunit SecA (Escherichia coli (strain K12)) (P10408 whole entry): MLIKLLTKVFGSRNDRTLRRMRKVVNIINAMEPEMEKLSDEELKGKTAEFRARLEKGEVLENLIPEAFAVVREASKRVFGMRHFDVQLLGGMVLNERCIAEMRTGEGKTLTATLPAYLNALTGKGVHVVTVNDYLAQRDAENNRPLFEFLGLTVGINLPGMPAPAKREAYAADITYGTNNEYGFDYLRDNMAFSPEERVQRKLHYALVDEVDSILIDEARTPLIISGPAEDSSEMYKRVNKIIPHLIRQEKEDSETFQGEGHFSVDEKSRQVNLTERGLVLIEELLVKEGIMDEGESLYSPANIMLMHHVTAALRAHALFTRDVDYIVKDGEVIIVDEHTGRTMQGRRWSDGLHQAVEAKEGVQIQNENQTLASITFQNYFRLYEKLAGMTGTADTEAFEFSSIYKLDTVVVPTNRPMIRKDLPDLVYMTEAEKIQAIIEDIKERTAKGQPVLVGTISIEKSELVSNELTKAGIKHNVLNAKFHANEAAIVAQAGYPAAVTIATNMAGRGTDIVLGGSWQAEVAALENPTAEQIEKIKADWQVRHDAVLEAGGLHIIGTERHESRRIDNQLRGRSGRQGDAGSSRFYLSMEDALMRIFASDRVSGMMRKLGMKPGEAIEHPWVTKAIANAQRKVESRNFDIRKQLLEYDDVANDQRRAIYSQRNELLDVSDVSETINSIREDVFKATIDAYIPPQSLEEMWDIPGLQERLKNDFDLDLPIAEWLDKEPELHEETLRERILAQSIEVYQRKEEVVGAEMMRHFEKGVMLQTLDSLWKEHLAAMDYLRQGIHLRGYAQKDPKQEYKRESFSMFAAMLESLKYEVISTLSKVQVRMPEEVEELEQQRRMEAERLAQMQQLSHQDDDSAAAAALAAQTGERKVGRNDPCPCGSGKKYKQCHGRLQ
SMILES,Percent Effect [1],Percent Effect [2],Percent Effect [3],Percent Effect [4],Percent Effect (Trypanosoma cruzi),Percent Effect [5],Percent Effect [6],Percent Effect (Homo sapiens),Percent Effect [7],Percent Effect [8],Percent Effect [9]
c1ncn(CC2CCCCN2Cc2csc(C3CCCC3)n2)n1 (configuration not stated),-2.71%,-5.2%,-0.0278%,1.89%,9.55%,-1.42%,6.93%,11.4%,10.7%,19.5%,66.7%
Cc1ncoc1C(=O)N1C[C@H]2CCC[C@@]2(COCC2CCOCC2)C1,-3.5%,0%,4.71%,-0.295%,1.66%,1.59%,22.3%,-6.69%,2.16%,7.69%,5.48%
CNC(=O)CC1CC2(CCN(Cc3nccs3)CC2)c2ccccc21 (configuration not stated),-3.09%,16.2%,-8.78%,1.43%,3.52%,3.75%,11.8%,-4.56%,7.92%,8.54%,-7.65%
CN(C)CCNC(=O)c1cc(-c2cnc(N3CCCC3)nc2)cn1C,-6.55%,5.33%,9.86%,-3.71%,-0.197%,-1.17%,0.0881%,45.6%,0%,-6.41%,-10.7%
OC(COCc1cccs1)CN1CCC(c2ccn[nH]2)CC1 (configuration not stated),0.446%,15.2%,-3.7%,-4.14%,-8.03%,3.42%,8.6%,16.3%,-2.46%,8.86%,-3.55%
Cc1noc(C)c1CN1C(=O)[C@H]2CC[C@@H]1CN(Cc1cccnc1N)C2,0.397%,1.39%,15.3%,-8.6%,-8.46%,3.53%,23%,31.8%,0%,-5.13%,3.37%
Clc1ccccc1C1(c2ccnc(-c3ncccn3)n2)CCNCC1,-3.79%,7.79%,1.81%,8.56%,-3.64%,-2.76%,7.49%,-17.8%,6.45%,18.5%,-0.785%
COc1ccc(-n2ccc(C(=O)NCCN3CCCCC3C)n2)cc1 (configuration not stated),-5.51%,-8.11%,-13.2%,18.1%,4.62%,-6.01%,1.62%,-11.9%,1.48%,16.1%,-12.9%
CNS(=O)(=O)c1cccc(C(C)NCc2nccn2C(C)C)c1 (configuration not stated),-0.324%,13.5%,-9.13%,-6.24%,-0.781%,16.2%,16.3%,10.9%,10.9%,15.8%,2.31%
O=C(CNCCn1cccn1)NCC1(c2ccccc2)CC1,-0.0759%,-2.6%,8.25%,8.53%,1.27%,1.47%,-3.96%,7.94%,3.81%,7.06%,-6.43%
CC(NC(=O)NCc1cccnc1N1CCCCC1)c1nccs1 (configuration not stated),-4.11%,7.79%,4.63%,1.05%,6.37%,-7.12%,1.01%,2.75%,5.83%,14.6%,-7.32%
CC(C)C1CN(C(=O)c2nccnc2N)CCS1 (configuration not stated),-2.86%,10.4%,-7.56%,11%,3.83%,-92.4%,6.32%,14.5%,3.23%,8.64%,-9.31%
CCN(CC)Cc1ccc(C(=O)N2CCN(CC(C)O)CC2)cc1 (configuration not stated),-4.12%,0%,-3.46%,8.13%,-0.472%,-2.81%,-4.5%,-2.61%,4.43%,1.24%,0.847%
Cc1nc(C2CCCN(C(=O)c3ccc(N4CCCC4)nc3)C2)no1 (configuration not stated),-3.94%,3.8%,7.78%,4.58%,3.18%,-8.39%,1.37%,13.9%,4.17%,12.7%,-26.5%
Cc1ccc2ncnc(N3CCOCC3c3c(C)nn(C)c3C)c2c1 (configuration not stated),-3.4%,5.33%,-4.79%,3.91%,-0.487%,-0.521%,16%,21.1%,6.01%,8.64%,-5.67%
Cc1nc(CN2CCCC(N(C)Cc3nnsc3Cl)C2)no1 (configuration not stated),-5.44%,5.2%,0.941%,-5.57%,6.76%,-5.26%,2.99%,-2.55%,5.71%,7.06%,-13.5%
CN1CC(C(=O)NC(C)(C)C)CC1=O (configuration not stated),-3.04%,-5.48%,-0.441%,-0.584%,-0.595%,-3.59%,3%,-7.57%,2.08%,8.64%,6.01%
N#Cc1ccc(CNCC2CCN(CCO)CC2)cc1,-1.19%,5.48%,-0.789%,-1.57%,-7.05%,5%,9.58%,11.5%,0%,10%,-2.99%
Cc1cc(C(=O)N2CCCC2Cn2nc(C)cc2C)on1 (configuration not stated),-2.76%,10.8%,-7.13%,13.4%,3.87%,-7.62%,4.14%,8.42%,5.42%,18.5%,-8.04%
CN(C(=O)CCNC(=O)NC1CCCCC1)c1ccccc1,-3.57%,21.1%,-2.45%,-10.2%,3.21%,-1.18%,14.3%,8.02%,3.19%,13%,-0.404%
COc1ccc(-c2nc(CN3CC(n4cc(C)cn4)C3)no2)cc1,-4.92%,10.4%,-1.25%,16.8%,4.03%,88.3%,12%,12.7%,6.45%,21%,-9.02%
Cc1nc2ccccc2nc1CN(C)CC1CCCN1c1cccnn1 (configuration not stated),-5.25%,5.2%,0.00702%,-11.8%,3.23%,1.47%,5.58%,21.9%,10.5%,2.35%,-19.8%
